Assay results as given in PubChem BioAssay AID540296 (Southern Research Specialized Biocontainment Screening …, 2011).
Potency and affinity values are given separately. The source made the active and inactive calls. Where a call stands in place of a potency, no number is given. No rule for the calls is given here.

Assay: MDCK cell cytotoxicity, dose response, cytotoxicity control (AID 540296)

Row | Structure (SMILES) | outcome
1 | Cc1ccc(N2C(=O)C(CC(=O)Nc3cccc(F)c3)N(C3CC3)C2=O)cc1 (configuration not stated) | inactive
2 | CN(C)c1cccc2c(C=C(C#N)C#N)ccc(N(C)C)c12 | inactive
